Bioassay records deposited in PubChem by several laboratories.
Abs 340nm: compound absorbs light at 340 nm | fold change at 10 µM | AID 708 | compound absorbance at 340 nm, fold over control | 65,000 tested, under 10 active;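 active = at 10 µM dose, initial 340 nm absorbance at least 2 fold that of control wells; inactive = change under 2 fold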;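 also: initial absorbance extrapolated from kinetic A340 decline of NADH oxidation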
M1 antag: M1 muscarinic receptor (rat) antagonism | B-score at 10 µM | P08482 | hit rate 3.4% among 64,000 | CHO-M1 cells, Fluo-4 calcium, ACh EC80 antagonist mode; stronger effect = lower value;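 active = calcium fluorescence response, raw or row-and-column corrected B-score, differing from the plate sample mean either way at a set confidence level, mostly lower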
Target sequence (P08482 whole entry, looked up): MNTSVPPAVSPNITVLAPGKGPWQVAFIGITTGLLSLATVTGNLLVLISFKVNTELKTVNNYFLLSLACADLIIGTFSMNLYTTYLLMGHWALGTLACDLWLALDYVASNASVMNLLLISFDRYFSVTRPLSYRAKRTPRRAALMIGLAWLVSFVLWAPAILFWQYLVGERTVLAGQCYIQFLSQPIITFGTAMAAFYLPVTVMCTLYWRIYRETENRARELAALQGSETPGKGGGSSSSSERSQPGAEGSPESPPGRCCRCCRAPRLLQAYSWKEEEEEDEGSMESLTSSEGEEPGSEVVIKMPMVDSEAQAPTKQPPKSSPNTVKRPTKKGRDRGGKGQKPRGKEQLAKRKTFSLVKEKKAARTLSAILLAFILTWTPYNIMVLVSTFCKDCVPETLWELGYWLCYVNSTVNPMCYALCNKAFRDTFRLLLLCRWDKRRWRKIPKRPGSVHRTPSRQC
M1 agonist: activates the M1 muscarinic receptor; AID 626; CHO-M1 cells, Fluo-4 calcium fluorescence, agonist mode; stronger effect = higher value; hit rate 3% among 64,000; B-score at 10 µM;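 active = fluorescence rise, raw or as B-score row- and column-corrected plate score, outside the 99.7% band of its plate's samples, either direction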
NADH coupling: inhibition of NAD/NADH coupling enzymes, library profiling | coupled PK/LDH NADH assays, four targets | IC50, µM (highest dose often 10 µM) | AID 774 | hit rate 0.02% among 65,000;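 active = single-dose screening hits from any of four coupled enzyme assays that gave an IC50 when retested across doses; inconclusive = no clear call, values can overlap the other calls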;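 also: the DPM-DC format reads NADH fluorescence rather than 340 nm absorbance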
Fluor 339 460: intrinsic fluorescence of library compounds, ex339/em460 – biochemical, MLSMR library, data from DPM-DC assay, artefact control, profiling panel; AID 709; fluorescence fold increase at 10 µM; compound autofluorescence, ex339/em460 nm, NADH buffer; stronger effect = higher value; 1 = no-compound wells, NADH background; hit rate 5.5% among 65,000;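 active = at 10 µM, mean starting fluorescence two-fold or more over control wells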;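 also: signal is the first read of a kinetic run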
Htt clearance: compounds clearing mutant huntingtin protein; HeLa Exon1htt(103Q)mCFP, aggregate imaging; zero = plate's median compound well; inhibition, % at 1.5 µM; hit rate 0.42% among 47,000; AID 853;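 active = inhibition of aggregate fluorescence above about 70%, also judged a hit by eye on the cell image, limit read from the data, passing the limit was not always enough; inconclusive = no rule stated for this call; inactive = not judged a hit on image review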;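 also: cells exposed to compound for three days before fixation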
Each line names hits and unclear results; the compound was inactive in the other large screens. Hits are enriched below; roughly 9.3% of the tested compounds scored in any of these assays.

CCOc1ccc(-c2cc(C(=O)NCCCN3CCN(CC)CC3)c3ccccc3n2)cc1	Fluor 339 460 5.2 (no result: Htt clearance)
O=C(NC12CC3CC(CC(C3)C1)C2)N1CCC(O)CC1	none
Cc1cccc(-c2c3c(=O)n(C)c(=O)n(C)c3cn2C(C)C)c1	M1 agonist 2.8
COc1ccc(N2C(=O)c3ccccc3NC23CCCCC3)cc1	Fluor 339 460 2.2
CCCn1nc(NC(=O)c2cccs2)c2cc3cc(OC)ccc3nc21	M1 agonist 3.6, Fluor 339 460 2 (no result: Htt clearance)
Cn1c(=O)cc(NCc2ccccc2)[nH]c1=O	none (no result: Htt clearance)
CCN1C(=O)C(CC(=O)Nc2ccc(Br)cc2)N(CCCc2ccccc2)C1=S (configuration not stated)	none (no result: Abs 340nm, M1 antag, M1 agonist, NADH coupling, Fluor 339 460)
O=C(O)CCCCCNC(=O)CCn1nnc2ccccc2c1=O	M1 antag 1.58
Cc1ccc2nc(-c3cccnc3)oc2c1	Fluor 339 460 2.7
CCc1cc2c(=O)c(-c3nc4ccccc4n3C)c(C(C)C)oc2c(CN2CCN(C)CC2)c1O	Fluor 339 460 2.2 (no result: Htt clearance)
c1cnc(N2CCN(c3ncnc4c3oc3ccccc34)CC2)nc1	M1 agonist 3.2 (no result: Htt clearance)
COc1ccc(OC)c(-c2cc(C(=O)Nc3c(C)nn(Cc4ccccc4)c3C)no2)c1	none (no result: Htt clearance)
CCOC(=O)c1ccccc1NC1CC(=O)N(c2ccccc2C)C1=O (configuration not stated)	Fluor 339 460 3.31 (no result: Htt clearance)
CCn1nnc(NC(=O)c2cccc(-c3cc4ccccc4oc3=O)c2)n1	Fluor 339 460 3.9
CC(C)C[C@H](NC(=O)Nc1ccc(S(N)(=O)=O)cc1)C(=O)O	none (no result: M1 antag, M1 agonist)
CC(=O)Nc1ccc(Nc2nc(C)nc3c2oc2ccccc23)cc1	none (no result: M1 antag, M1 agonist)
O=C(CN1CCCC1)Nc1ccc(-c2nc3cc(NC(=O)CN4CCCC4)ccc3o2)cc1	Fluor 339 460 3.7
COC(=O)CCC(=O)Nc1ccc(NC(=O)CCC(=O)OC)cc1	none
O=C1NC(c2ccc3c(c2)OCO3)Nc2ccccc21 (configuration not stated)	Fluor 339 460 4.8 (no result: Htt clearance)
CCOC(=O)c1cnc2nc(C)[nH]n2c1=O	none (no result: Htt clearance)
O=C(Nc1ccccc1OC(F)F)c1ccc(Br)o1	none
COc1cc2cc(CN(C(=O)Nc3ccccc3)C3CCCC3)c(=O)[nH]c2cc1OC	Fluor 339 460 3.2 (no result: Htt clearance)
CCOC(=O)C1=C(C)NC2=C(C(=O)CC(C)(C)C2)C1c1cccc(C)n1 (configuration not stated)	Fluor 339 460 4.9 (no result: Htt clearance)
CCCCOc1ccc(C(=O)Nc2ccc(N3CCN(C)CC3)cc2)cc1	none
CCCCn1cnc2c(c1=O)c1nc3ccccc3nc1n2Cc1ccc2c(c1)OCO2	Fluor 339 460 2.3 (no result: Htt clearance)
CCCCOn1c(C)c(C(=O)OCC)c2c3nonc3ccc21	Fluor 339 460 2.57
COc1cc2c(C#N)c(N3CCc4ccccc4C3)nc(N)c2c(N)n1	Fluor 339 460 2.2 (no result: Htt clearance)
CC(=O)c1coc2ccc(OCCN3CCCCC3)cc12	none (no result: Htt clearance)
Cn1c(=O)[nH]c(=O)c2c1nc(CN1CCN(Cc3ccccc3)CC1)n2CC(N)=O	none (no result: Htt clearance)
CC(=O)NC1CC(C)(C)N(OC(C)=O)C(C)(C)C1	none
CCC1Oc2ccc(C)cc2N(CC(=O)NCC2COc3ccccc3O2)C1=O (configuration not stated)	none (no result: Abs 340nm, M1 antag, M1 agonist, NADH coupling, Fluor 339 460)
COc1ccc(NC(=O)N2CCCC(c3nc(-c4ccc(C(C)C)cc4)no3)C2)cc1 (configuration not stated)	none (no result: Htt clearance)
O=C(CCCN1C(=O)c2ccccc2C1=O)OC1CSCC1NC(=O)c1ccccc1 (configuration not stated)	none (no result: Abs 340nm, M1 antag, M1 agonist, NADH coupling, Fluor 339 460)
Cc1cc(-n2c(=O)c(C#N)cc3c(=O)n4ccccc4nc32)no1	Fluor 339 460 3.8 (no result: M1 antag, M1 agonist, Htt clearance)
O=c1cc(-c2ccccc2)[nH]c2nc3ccccc3n12	Fluor 339 460 2.5 (no result: Htt clearance)
Cc1cc(C)c(C#N)c(N2CCCC(C(N)=O)C2)n1 (configuration not stated)	Fluor 339 460 4.1 (no result: Htt clearance)
CC1=CC(C)(C)Nc2ccccc21	Fluor 339 460 2.5 (no result: Htt clearance)
CC1CC(C)CN(C(=O)CSCC(=O)Nc2nc(-c3cccs3)cs2)C1 (configuration not stated)	none (no result: Htt clearance)
Cc1[nH]n2c(=O)cc(C(C)(C)C)nc2c1-c1ccccc1	Fluor 339 460 2.3 (no result: Htt clearance)
O=c1[nH]c(N2CCOCC2)nc2c1CCCC2	none
CCCCn1c(SCC(=O)N2CCCc3ccccc32)nc2c1c(=O)n(C)c(=O)n2C	M1 agonist 9.7 (no result: Htt clearance)
COC(=O)C1=CNC=C(C(=O)OC)C1c1cccc(OC)c1	Fluor 339 460 3.9
COC(=O)c1cc(NCc2c(F)cccc2Cl)ccc1N1CCOCC1	Fluor 339 460 2.6
Cc1cccc(NC(=O)c2cnc3sccn3c2=O)n1	none (no result: Htt clearance)
O=C(C1CC1)N1CCc2cc(S(=O)(=O)N3CCOCC3)ccc21	none
Cc1ccc(C2C3=C(CC(C)(C)CC3=O)N(CCN3CCOCC3)C3=C2C(=O)CC(C)(C)C3)cc1	Fluor 339 460 3.8 (no result: M1 antag, M1 agonist)
Cc1ccccc1-n1c(SCc2cc(=O)n3ccccc3n2)nc2[nH]ncc2c1=O	Fluor 339 460 2.2 (no result: Htt clearance)
Cc1cc(=O)oc2cc(OCC(=O)N3CCOCC3)ccc12	none (no result: Abs 340nm, M1 antag, M1 agonist, NADH coupling, Fluor 339 460)
CCn1cc(C(=O)N2CCCc3ccccc32)c2cc(OC)c(OC)cc2c1=O	M1 antag 0.88
O=C(NCc1ccco1)c1cc2sccc2n1Cc1ccccc1	none
Cc1onc(-c2c(F)cccc2Cl)c1C(=O)Nc1ccc(S(=O)(=O)Nc2ncccn2)cc1	none
O=C(NC1CCCc2ccccc21)C1CCN(c2c3c(nc4ncnn24)CCC3)CC1 (configuration not stated)	Fluor 339 460 4.71
CC1(C)CC2CC(C)(CN2C(=O)COC(=O)c2ccc(Cl)cc2N)C1 (configuration not stated)	Fluor 339 460 4.2
Cc1ccc(C2CC(=O)N(c3ccc(F)cc3)C3=C2C(=O)CCC3)cc1 (configuration not stated)	Htt clearance 79 (no result: Abs 340nm, M1 antag, M1 agonist, NADH coupling, Fluor 339 460)
O=C(NCc1ccco1)C(c1cccnc1)N(C(=O)Cn1nnc2ccccc21)c1ccc(F)cc1 (configuration not stated)	none
C=CCn1cnc2c(c1=O)c1nc3ccccc3nc1n2Cc1ccccc1	Fluor 339 460 3 (no result: Htt clearance)
CCOc1cc(S(=O)(=O)NCC2OCCc3ccccc32)c(OCC)cc1-n1cnnn1 (configuration not stated)	Fluor 339 460 3.9 (no result: Htt clearance)
CC(=O)COc1cc(C)cc2oc(=O)c(C)c(C)c12	Fluor 339 460 3.9 (no result: Htt clearance)
CCN(CC)CCCN(Cc1cc2cc3c(cc2[nH]c1=O)OCCO3)C(=O)Nc1ccc(F)cc1	Fluor 339 460 3.2 (no result: Htt clearance)
Cn1c(=O)c2c(-c3ccccc3)n(C3CCCCC3)cc2n(C)c1=O	none (no result: Htt clearance)
CCCCS(=O)(=O)c1sc2nc3c(cc2c1N)CCCC3	Fluor 339 460 3.3
COc1ccccc1N1CC(O)=C(c2nc3ccccc3c(=O)[nH]2)C1=N	Fluor 339 460 2.5
Cc1ccc(-n2nnnc2SCc2nnc(-c3ccccc3Br)o2)c(C)c1	none (no result: Htt clearance)
Cn1nnnc1SCCNC/C=C/c1ccccc1	none
Cn1c(=O)c(-c2ccccc2)nc2ccccc21	none (no result: Abs 340nm, M1 antag, M1 agonist, NADH coupling, Fluor 339 460)
COc1ccc(S(=O)(=O)c2ccc(OC)c(OC)c2)cc1OC	none (no result: Htt clearance)
Cc1cc(NC(=O)CN2C(=O)C3CC=CCC3C2=O)no1 (configuration not stated)	none (no result: Htt clearance)
